Assay outcomes deposited in PubChem by National Center for Advancing Translational Sciences (NCATS).
AMA1-RON2 inh: disrupts binding of P. falciparum AMA1 to RON2 | AlphaScreen AMA1-biotinylated RON2 peptide binding | Potency, µM (top dose mostly 58.2 µM), for the others: at the top dose activity change, negative = inhibition, hits mostly inhibitors | hit rate 0.2% among 360,000 | AID 720542;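 note: 0% = vehicle wells and -100% = peptide control; nearly all actives have a fitted effect of over 45% in size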
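AMA1 (3D7) with his tag at 25 nM final met compounds first, then biotinylated RON2 peptide at 25 nM; detection used donor plus acceptor beads, 10 µg/mL apiece, read by AlphaScreen after 30 min at room temperature.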
SARS PLP yeast: SARS-CoV PLP inhibition in yeast; AID 485353; S. cerevisiae expressing SARS-CoV PLpro, growth rescue; Potency, µM (highest dose often 32.9 µM), for the others: at the highest dose activity, positive = growth rescue, hits mostly activators; hit rate 0.19% among 330,000; calls by dose curve; note: 0% is about no effect; nearly all actives have a fitted effect of over 55% in size
Pf growth 48h: P. falciparum growth inhibition at 48 hours (one generation). P. falciparum luciferase growth in erythrocytes, 48 h. Potency, µM (top dose mostly 28.7 µM), without a hit: at the top dose activity change, negative = inhibition, most hits filed as inhibitors. hit rate 5.9% among 310,000; note: % is set by controls: 0 for no effect and ±100 for the full control effect
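A one-generation exposure of luciferase-tagged malaria parasites in RPMI 1640/Albumax erythrocyte culture, 37 C and 5% CO2. Inhibition is inferred from decreased luminescence after adding detection reagent.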
Pf growth 96h: P. falciparum growth inhibition at 96 hour, primary screen for plastid delayed-death inhibitors | AID 504834 | hit rate 6.9% among 320,000 | Potency, µM (doses to about 28.7 µM), inactives show at the top dose activity change, negative = inhibition, usual class: inhibitors | P. falciparum luciferase reporter growth, 96 h; note: % is set by controls: 0 for no effect and ±100 for the full control effect
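Erythrocytes infected with luciferase-expressing P. falciparum were dispensed at 2% hematocrit and 0.05% parasitemia (final), then incubated with compounds 96 hours at 37 C in 5% CO2. Luminescence after detection reagent addition reported growth.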
Active calls of the source: *; i = inactive; ? = inconclusive; . = no result shown; [ ] = dose if it differs, or a comment. Compounds with a hit are over-represented: about 9.4% of the library has one in this group of screens. Unless noted, calls come from the whole dose curve; as a rule, active = well fitted curve in the direction sought with a large enough effect; inconclusive = small, poorly fitted or top-dose-only effect, or another doubt; inactive = no such curve, though single readings can be large; an effect the other way counts as inactive or inconclusive. Potency is the fitted concentration of half-maximal effect.

SMILES	AMA1-RON2 inh	SARS PLP yeast	Pf growth 48h	Pf growth 96h
COc1ccc(CCn2nnnc2CN2CCN(C(=O)c3ccco3)CC2)cc1OC	-11%	0%	13%	-2%
COc1ccc(-n2cc(CN3CCC(OC)CC3)c(-c3cccc(F)c3)n2)cc1	7%	-2%	10µM*	25%
O=C(c1ccco1)N1c2ccccc2Sc2ccccc21	4%	-50%	?	18%
Nc1c(C(=O)c2ccccc2)sc2c1c(=O)[nH]c(=O)n2-c1ccccc1	0%	-20%	-15%	-2%
COc1ccc(C(=O)Nc2nc3c(s2)Cc2cc(OC)ccc2-3)cc1	-23%	-15%	5.9µM*	?
COc1ccc(C(=O)Nc2ccc(O)cc2C(=O)O)cc1	-25%	0%	7%	17%
Cc1ccccc1N1C(=O)C(Cl)=C(N2CCN(c3ccccc3)CC2)C1=O	?	4%	0%	3.7µM*
Cc1ccc(C2SCC(=O)N2Cc2cn3ccsc3n2)o1 (stereo not drawn)	29%	4%	-11%	15µM*
C=CCOC(=O)C1=C(C)OC(N)=C(C#N)C1c1ccc2c(c1)OCO2 (stereo not drawn)	-3%	13%	-27%	10µM*
CC(=O)Nc1cccc(NC(=O)c2ccc3c(c2)CCN3S(=O)(=O)c2ccccc2)c1	-11%	-6%	?	?
O=C(Oc1ccc(C(=S)N2CCCCC2)cc1)c1ccccc1	-9%	0%	7%	?
CCOC(=O)CC(NC(=O)CCc1c(C)nc2nc(C)nn2c1C)c1ccc(C)cc1 (stereo not drawn)	-7%	-2%	36%	39%
O=C(NNS(=O)(=O)c1ccccc1)c1cccs1	17%	8%	26%	?
COc1ccc(C(CNC(=O)C(CCSC)NC(=O)c2ccccc2Cl)N2CCCCC2)cc1 (stereo not drawn)	1%[11.6 µM]	-3%	7.4µM*	?
CN(CCC1CCOCC1)C(=O)C1CCC(=O)N(CCc2cccc(F)c2)C1 (stereo not drawn)	-2%	5%	-6%	15µM*
O=C(NCC(c1ccco1)N1CCCC1)c1cc2ccccc2s1 (stereo not drawn)	-1%	7%[6.58 µM]	2.6µM*	4.1µM*
COc1ccc(C(C)=O)cc1Cn1nc(C)c([N+](=O)[O-])c1C	39%	-3%	19µM*	?
CCOC(=O)N/N=C/c1c[nH]c2ccccc12	-2%	0%	38%	53%
COC(=O)[C@]1(CC(C)C)N[C@H](c2ccc(-c3ccc(F)cc3)cc2)[C@@H]2C(=O)N(C)C(=O)[C@@H]21	-7%	-2%	3.3µM*	6.6µM*
COc1cc2c(cc1OC)-c1cc(Nc3ccc(N(C)C)cc3)nc(=O)n1CC2	?	0%	?	?
Cc1ccc(NC(=O)Nc2nc3ccccc3s2)cc1NC(=O)Nc1nc2ccccc2s1	-8%	-1%	2.1µM*	2.6µM*
COc1ccc2nc(Sc3c([N+](=O)[O-])nc(C)n3Cc3ccccc3)[nH]c2c1	-3%	1%	23%	?
CS(=O)(=O)c1ccc(Cl)c(C(=O)O)c1	0%	2%	35%	3.7µM*
COc1ccccc1CNC(=O)Cn1cnnn1	-3%	-3%	4%	25%
CSc1cccc(NS(=O)(=O)c2ccc(-c3coc(C)n3)cc2)c1	14%	-4%	-7%	4.7µM*
SMILES	AMA1-RON2 inh	SARS PLP yeast	Pf growth 48h	Pf growth 96h
COc1ccc(OCc2nnc(SCC(=O)N3CCCc4ccccc43)n2-c2ccc(C)cc2)cc1	15%	0%	12µM*	.
Cc1ccc(NC(=O)CCCOc2ccccc2)cc1S(=O)(=O)N1CCOCC1	-2%	4%	10µM*	?
CC(=O)OC1CC(OC2C(O)CC(OC3C(O)CC(OC4CCC5(C)C(CCC6C5CCC5(C)C(C7=CC(=O)OC7)CCC65O)C4)OC3C)OC2C)OC(C)C1OC1OC(CO)C(O)C(O)C1O (stereo not drawn)	4%	.	.	.
Nc1ccn([C@@H]2O[C@H](CNS(=O)(=O)c3cc4ccccc4s3)[C@@H](O)[C@H]2O)c(=O)n1	2%	.	.	.
Cc1cccc(-n2c(Cc3ccccc3)nnc2SCc2ccc([N+](=O)[O-])cc2)c1	-15%	-20%	?	7.4µM*
O=S(=O)(c1cccs1)N1CCN(c2ccccc2)CC1	-13%	-3%	21%	2%
Cc1nnsc1C(=O)N1CCCC(N2CCN(c3cccc(C(F)(F)F)c3)CC2)C1 (stereo not drawn)	-4%	-2%	13µM*	?
